Assay results published in the supplement of paper PMC9948646.

Test system: gramicidin D channels in DC22:1PC lipid vesicles (bilayer-modifying potency)
Test: initial Tl+ fluorescence quench rate relative to no-drug control (NormRate, gramicidin monomer-dimer shift) (ratio (fold of control)); higher = stronger bilayer-modifying effect (equilibrium shifted toward conducting dimers), active = 1.5 or more
Conditions: 10 µM; lipid concentration 50 µM; temperature: 25 °C
Procedure: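 Stopped-flow fluorescence quench assay: ANTS-loaded DC22:1PC large unilamellar vesicles doped with gramicidin D (1:2000), 50 µM lipid, equilibrated 10 min with 10 µM drug (0.1% DMSO), mixed with Tl+ quench buffer at 25°C. Initial quench rate (Tl+ influx) was fitted with a modified stretched exponential and normalised to the no-drug control rate (NormRate); duplicates from two independent LUV preparations (triplicates for 7 drugs).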

Structure (SMILES) | initial Tl+ fluorescence quench rate
CCc1cc(=O)n(C)c(S[C@H](C)C(=O)Nc2ccc(F)cc2)n1 | 1.15 (inactive)
Cc1ccc(-c2cc(C(=O)Nc3cccnc3)c3cc(Br)ccc3n2)cc1 | 2.5 (active)
C[C@H]1c2cccc(O)c2C(=O)C2=C(O)[C@]3(O)C(=O)C(C(N)=O)=C(O)[C@@H](N(C)C)[C@@H]3[C@@H](O)[C@@H]21 | 1.02 (inactive)
CS(=O)(=O)N1CCC(CCn2nc(Cc3cccc4ccccc34)c3c(N)ncnc32)CC1 | 1.95 (active)
c1ccc(-c2nc(NC3CCCCC3)cc(C3CC3)n2)nc1 | 1.76 (active)
COc1ccccc1CNC(=O)c1cc(C2CC2)nc2c1cnn2C(C)C | 1.62 (active)
N#Cc1ccc(-c2ccc(OCC(N)=O)cc2)cc1 | 1.06 (inactive)
Clc1ccc(Cl)c(CO[C@H]2CCCC[C@@H]2n2ccnc2)c1 | 1.09 (inactive)
CCOc1ccccc1N[C@H](C)C(=O)Nc1cc(C(F)(F)F)ccc1N1CCOCC1 | 1.72 (active)
O=C(C1CCN(c2nnnn2-c2ccccc2)CC1)N1CCc2ccccc2C1 | 1.23 (inactive)
Cc1ccccc1C(=O)N1N=C(Nc2ccccc2)SC1(C)C | 2.12 (active)
CC(C)(C)c1ccc(N[C@@H]2CCCC[C@H]2NC(=O)c2ccco2)cc1 | 1.36 (inactive)
O=C(Nc1nc(-c2ccccn2)cs1)c1cncn1-c1ccccc1 | 1.1 (inactive)
COc1ccc(OC)c(NCc2ccc3nc(N)nc(N)c3c2Cl)c1 | 1.54 (active)
O=C([C@@H](Cc1c[nH]c2ccccc12)NS(=O)(=O)c1ccc(Cl)cc1)N1CCCCC1 | 4.26 (active)
C[C@@H]1[C@H](O)[C@@H](C)/C=C/C=C/C=C/C=C/C=C/C=C/C=C/[C@H](O[C@@H]2O[C@H](C)[C@@H](O)[C@H](N)[C@@H]2O)C[C@@H]2O[C@](O)(C[C@@H](O)C[C@@H](O)[C@H](O)CC[C@@H](O)C[C@@H](O)CC(=O)O[C@H]1C)C[C@H](O)[C@H]2C(=O)O | 1.03 (inactive)
COc1cc(N[C@H](C)CCCN)c2ncccc2c1 | 1.02 (inactive)
CC(C)(C)[C@H]1CC[C@H](CC2=C(O)C(=O)c3ccccc3C2=O)CC1 | 1.31 (inactive)
COc1cc2ncnc(NC3CCN(Cc4ccccc4)CC3)c2cc1OC | 1.04 (inactive)

Structure (SMILES) | initial Tl+ fluorescence quench rate
CCOc1ccc(OCC(=O)Nc2cc(C)cc(C)c2)cc1 | 1.45 (inactive)
Cc1cc(C(=O)Nc2ccc(-c3ccccc3)cc2)no1 | 1.11 (inactive)
CCc1ccc([C@@H]2C[C@H](C(F)(F)F)n3ncc(C(=O)NCc4ccc(OC)cc4)c3N2)cc1 | 4.55 (active)
CC(C)c1ncc(-c2ccncc2)c([C@H]2CC[C@H](CNC(=O)c3cccnc3)CC2)n1 | 1.02 (inactive)
O=C(Nc1c(O)cccc1-c1nc2c(C(=O)O)cccc2o1)c1cc(-c2ccccc2)on1 | 1.35 (inactive)
Cc1cc(NC(=O)c2ccc(S(=O)(=O)N(Cc3ccccc3)C(C)C)cc2)no1 | 1.14 (inactive)
CC(=O)N1CCc2cc3nc(C)cc(C)c3cc21 | 1.09 (inactive)
CC(=O)Nc1ccc(NC(=O)c2cc(-c3cc(Cl)ccc3O)[nH]n2)cc1 | 1.06 (inactive)
Nc1ncnc2[nH]nc(Cc3cccc4ccccc34)c12 | 1.15 (inactive)
CCN(CC)CCCN1CCN(C(=O)c2cccc(-c3noc(C(F)(F)F)n3)c2)CC1 | 1.25 (inactive)
Brc1c(-c2ccc3c(c2)OCO3)nc2ncccn12 | 1.12 (inactive)
NC(=O)c1cc(Br)ccc1OCCOc1ccccc1 | 1.21 (inactive)
CN1CCN(S(=O)(=O)c2ccc(-c3ccc4c(Nc5ccc6nn[nH]c6c5)ccnc4c3)cc2)CC1 | 1.28 (inactive)
[H]/N=C(\Nc1ccc(Cl)cc1)Nc1nc(C)cc(NCCc2ccccc2)n1 | 3.21 (active)
Cc1cc2ccccc2n1CC(=O)N1C[C@@H](C(=O)N2CCCCC2)Oc2ccccc21 | 1.72 (active)
O=C(NC1=NCCS1)c1sc2cc(F)ccc2c1Cl | 1.06 (inactive)
Cc1ccc2[nH]c3c(NCCN(C)C)ncnc3c2c1 | 1.05 (inactive)
COc1ccc(C2(C(=O)Nc3ccc(Br)cc3)CCCC2)cc1 | 1.14 (inactive)
c1csc(-c2cnc3sc(NCC4CCOCC4)nn23)c1 | 1.71 (active)
